Experimental data as given in PubChem BioAssay AID1671202 (University of Kansas High Throughput Screening Laboratory, 2021).
Values joined by “and” are separate entries in the source; they are usually repeats but may differ in a detail not shown here. Identical values can stand only once. Hit rate of the full screen: of about 190,000 compounds, about 6,900 (3.6%) were called active. Rule as the data show it: active = inhibition above about 50%; inactive = the rest. For the sample, actives were picked, then their nearest neighbours and some compounds at random.

Biological target: Huntingtin (Homo sapiens) (UniProt P42858)
Experiment: mutant huntingtin-calmodulin interaction inhibitors – biochemical, AlphaScreen, primary screen (AID 1671202);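 also: 0% = both proteins with DMSO and 100% = one protein alone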
Details: AlphaScreen His-mHTT/GST-CaM binding, luminescence; at 15 µM, stronger effect = higher value

Chain of Huntingtin (Homo sapiens) (P42858 whole entry, looked up, stated change not applied): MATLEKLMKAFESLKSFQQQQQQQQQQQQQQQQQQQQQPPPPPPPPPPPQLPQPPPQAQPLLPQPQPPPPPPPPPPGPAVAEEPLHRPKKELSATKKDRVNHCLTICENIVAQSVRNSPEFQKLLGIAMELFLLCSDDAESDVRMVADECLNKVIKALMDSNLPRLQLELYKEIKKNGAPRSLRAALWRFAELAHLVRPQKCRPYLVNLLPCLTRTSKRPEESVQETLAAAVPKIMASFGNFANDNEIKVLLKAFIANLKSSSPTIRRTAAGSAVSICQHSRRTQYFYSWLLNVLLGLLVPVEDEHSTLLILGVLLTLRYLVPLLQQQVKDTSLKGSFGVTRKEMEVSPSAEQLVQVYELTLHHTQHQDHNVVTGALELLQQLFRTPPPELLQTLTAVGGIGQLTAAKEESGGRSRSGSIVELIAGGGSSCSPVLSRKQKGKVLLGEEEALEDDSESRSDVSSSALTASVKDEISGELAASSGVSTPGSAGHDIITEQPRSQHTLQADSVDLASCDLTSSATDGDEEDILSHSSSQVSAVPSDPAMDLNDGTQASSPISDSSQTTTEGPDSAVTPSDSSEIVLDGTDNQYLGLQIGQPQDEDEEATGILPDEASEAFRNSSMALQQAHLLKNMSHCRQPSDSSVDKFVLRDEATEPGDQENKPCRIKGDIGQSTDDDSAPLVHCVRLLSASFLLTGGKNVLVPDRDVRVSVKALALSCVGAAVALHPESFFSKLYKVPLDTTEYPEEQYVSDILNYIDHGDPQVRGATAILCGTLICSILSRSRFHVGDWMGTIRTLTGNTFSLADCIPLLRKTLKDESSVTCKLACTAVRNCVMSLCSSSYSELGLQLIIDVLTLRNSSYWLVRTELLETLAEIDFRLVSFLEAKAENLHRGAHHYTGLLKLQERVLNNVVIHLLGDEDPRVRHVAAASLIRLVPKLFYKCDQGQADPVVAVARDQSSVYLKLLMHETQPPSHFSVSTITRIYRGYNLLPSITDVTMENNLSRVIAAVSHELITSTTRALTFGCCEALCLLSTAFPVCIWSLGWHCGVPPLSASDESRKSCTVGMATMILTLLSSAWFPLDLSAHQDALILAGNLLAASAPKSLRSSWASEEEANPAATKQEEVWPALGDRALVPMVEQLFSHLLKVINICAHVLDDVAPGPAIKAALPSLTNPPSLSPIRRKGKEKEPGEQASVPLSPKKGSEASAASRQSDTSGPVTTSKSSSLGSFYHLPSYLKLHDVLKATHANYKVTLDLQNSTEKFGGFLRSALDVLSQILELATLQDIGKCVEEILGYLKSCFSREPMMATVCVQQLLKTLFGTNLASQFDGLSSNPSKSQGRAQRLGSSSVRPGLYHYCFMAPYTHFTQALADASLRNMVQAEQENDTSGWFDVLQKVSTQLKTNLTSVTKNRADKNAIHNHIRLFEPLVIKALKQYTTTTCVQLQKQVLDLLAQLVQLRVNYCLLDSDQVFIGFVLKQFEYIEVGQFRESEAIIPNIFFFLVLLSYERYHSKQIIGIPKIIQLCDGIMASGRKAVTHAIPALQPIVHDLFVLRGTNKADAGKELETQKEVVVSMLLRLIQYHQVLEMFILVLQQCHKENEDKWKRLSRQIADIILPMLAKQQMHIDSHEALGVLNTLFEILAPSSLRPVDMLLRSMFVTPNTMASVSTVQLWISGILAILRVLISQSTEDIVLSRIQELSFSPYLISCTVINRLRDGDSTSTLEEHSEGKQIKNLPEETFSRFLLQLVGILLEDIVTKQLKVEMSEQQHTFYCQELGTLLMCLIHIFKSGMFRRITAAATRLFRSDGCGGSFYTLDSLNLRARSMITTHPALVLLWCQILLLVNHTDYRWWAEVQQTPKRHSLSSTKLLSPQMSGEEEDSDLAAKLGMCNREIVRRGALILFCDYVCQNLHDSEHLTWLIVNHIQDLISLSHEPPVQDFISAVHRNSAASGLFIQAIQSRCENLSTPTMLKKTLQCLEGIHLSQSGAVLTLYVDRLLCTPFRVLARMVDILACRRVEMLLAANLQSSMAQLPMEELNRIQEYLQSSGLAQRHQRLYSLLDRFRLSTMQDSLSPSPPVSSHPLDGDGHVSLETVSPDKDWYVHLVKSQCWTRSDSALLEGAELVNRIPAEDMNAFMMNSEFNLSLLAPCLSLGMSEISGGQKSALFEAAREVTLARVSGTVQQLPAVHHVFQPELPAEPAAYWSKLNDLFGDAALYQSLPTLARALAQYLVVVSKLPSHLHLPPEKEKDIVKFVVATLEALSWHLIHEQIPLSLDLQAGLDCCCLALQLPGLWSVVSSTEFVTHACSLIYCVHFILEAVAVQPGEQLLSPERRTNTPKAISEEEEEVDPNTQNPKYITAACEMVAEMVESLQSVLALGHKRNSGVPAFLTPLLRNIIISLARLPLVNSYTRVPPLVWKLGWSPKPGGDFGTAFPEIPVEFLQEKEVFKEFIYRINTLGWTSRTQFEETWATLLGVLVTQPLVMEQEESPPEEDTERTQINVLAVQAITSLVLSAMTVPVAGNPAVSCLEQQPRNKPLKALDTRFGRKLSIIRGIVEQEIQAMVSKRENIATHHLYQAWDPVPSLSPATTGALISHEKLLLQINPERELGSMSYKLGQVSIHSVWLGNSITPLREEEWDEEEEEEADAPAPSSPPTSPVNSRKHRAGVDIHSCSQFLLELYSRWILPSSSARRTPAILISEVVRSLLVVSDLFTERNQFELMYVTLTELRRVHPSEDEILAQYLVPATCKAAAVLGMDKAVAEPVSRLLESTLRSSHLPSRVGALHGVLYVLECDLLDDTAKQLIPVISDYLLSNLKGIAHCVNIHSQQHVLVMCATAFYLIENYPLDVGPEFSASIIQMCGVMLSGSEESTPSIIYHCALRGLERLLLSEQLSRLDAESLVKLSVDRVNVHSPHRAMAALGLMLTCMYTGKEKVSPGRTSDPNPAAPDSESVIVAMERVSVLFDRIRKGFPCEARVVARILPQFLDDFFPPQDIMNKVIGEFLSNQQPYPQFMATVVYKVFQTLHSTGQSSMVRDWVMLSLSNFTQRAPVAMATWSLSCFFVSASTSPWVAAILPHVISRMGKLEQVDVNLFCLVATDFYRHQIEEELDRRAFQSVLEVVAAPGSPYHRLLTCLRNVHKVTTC

Compound	inhibition
Cc1ccc(C(=O)Nc2cnc(N3CCCCC3)nc2)c(C)c1	9.7% (inactive)
O=C(Nc1cccc(C(F)(F)F)c1)C(=O)c1c(O)[nH]c2ccccc12	10% (inactive)
COc1ccc(C2=NN3C(C2)c2cc(OC)ccc2OC3(C)C)cc1 (stereo not given)	64% (active)
CC1CCCN(C(=O)c2ccc(-c3ccsc3)nc2)C1 (stereo not given)	-3.7% (inactive)
COc1ccccc1CC(=O)N1CCCC2(C1)Nc1cccnc1NC2=NC1CCCC1 (stereo not given)	16.8% (inactive)
COc1ccc(C(=O)N2CCC(c3cc(N)on3)CC2)cc1F	3.7% (inactive)
COc1cc(/C=C2/C(=O)N(c3ccc(Cl)c(Cl)c3)N=C2C)ccc1O	79% (active)
CCOC(=O)CCC(=O)N1CCN(C2=NN=C(c3ccccc3)CS2)CC1	32.5% (inactive)
N#Cc1ccc(CSc2ncccn2)cc1	-1.95% (inactive)
O=C(C1COc2ccccc2O1)N1CCc2c(nc3cc(-c4ccccc4)[nH]n3c2=O)C1 (stereo not given)	76.2% (active)
CCn1c(=O)c2c(n3c(SCC(N)=O)nnc13)-c1ccccc1CC21CCCCC1	54% (active)
CCCCS(=O)(=O)N1CC=C(c2cn(CC)c3ncccc23)CC1	8.9% (inactive)
CCC(C)NC(=O)c1ccc2c(c1)nc1n2CCCC1 (stereo not given)	-4.18% (inactive)
Cc1ccc(CNC(=O)C2CC(=O)N(C3CCCCCCC3)C2)cc1 (stereo not given)	8.83% (inactive)
O=C(C[C@H]1C(=O)N(c2ccc(F)c(F)c2)C[C@@H]1Cc1ccccc1)Nc1ccccc1	52.3% (active)
O=C(COc1ccc(Br)cc1)Nc1ccc2c(c1)OCO2	0.4% (inactive)
C[C@H]1CN(c2ccc(Br)cc2)C(=O)[C@@H]1CC(=O)Nc1ccc(Br)cc1	2.2% (inactive)
COc1cccc(C(=O)N2CCc3c(c(C(=O)NCc4cccc(C)c4)nn3C)C2)c1	66.6% (active)
CSC1=C(C#N)C(c2cccs2)CC(=O)N1 (stereo not given)	-7.7% (inactive)
COc1ccc(CCNC(=O)N2CC(c3nc(-c4ccccn4)no3)C2)cc1	-18.5% (inactive)
Cc1ccccc1C1=N/C(=C\c2ccc(Br)cc2)C(=O)O1	-1% (inactive)
N#Cc1ccc(C(=O)N2CCCC(c3ccnc(Nc4cccc(F)c4)n3)C2)cc1 (stereo not given)	6.41% (inactive)
COc1ccc(CN2CCN(Cc3cc(OC)c(OC)c(OC)c3)CC2)cc1	2.6% (inactive)

Compound	inhibition
Cc1ccc(C)c(C2CC(c3ccccc3Cl)=NN2C(=O)CN2CCOCC2)c1 (stereo not given)	79.4% (active)
CCc1cccc(NC(=O)N2CCc3c(c(-c4nc(C)no4)nn3C)C2)c1	53.9% (active)
CC(=O)Nc1cccnc1-c1ccc(C(=O)NCc2ccccc2)cc1	-2.7% (inactive)
Cc1ccc(Sc2nccnc2N2CCC(C(=O)N3CCN(C)CC3)CC2)cc1	10.6% (inactive)
O=C(NCc1cccs1)C1CCN(c2nccn3nc(-c4ccccc4)cc23)CC1	18.6% (inactive)
O=S(=O)(c1cccs1)N(c1ccccc1)C(F)F	-18.8% (inactive)
O=C(CSc1nc(CC(=O)NCc2cccs2)cc(=O)[nH]1)NCc1ccco1	100% (active)
CN1CCc2c(n(-c3ccccc3)c3ccccc23)C1=O	56.8% (active)
O=C(Cn1ncn2nc(-c3ccc(Cl)cc3)cc2c1=O)Nc1ccccc1C(F)(F)F	-7.9% (inactive)
C=CCNCCCOc1ccc(Br)cc1C	0.1% (inactive)
Cc1[nH]c2ccccc2c1C(NS(=O)(=O)c1ccccc1)C(Cl)(Cl)Cl (stereo not given)	30% (inactive)
C=Cc1ccc(CN2C(=O)N(c3ccc(F)cc3)c3ncccc3S2(=O)=O)cc1	-1.5% (inactive)
Cc1cccc(NC(c2cccc(F)c2)c2ccc3ccc(C)nc3c2O)n1 (stereo not given)	76% (active)
C[C@H]1CCC(=O)N([C@H](CSc2ccccc2)Cc2ccccc2)CC1	-8.3% (inactive)
Clc1ccc(C2C=C(c3cccc(Br)c3)Nc3nnnn32)c(Cl)c1 (stereo not given)	-5% (inactive)
COc1cccc(C(=O)N(CC#N)CC#N)c1	4.4% (inactive)
Cn1nc(COc2ccc(F)cc2)c2c1CCN(C(=O)Nc1ccc(F)cc1F)C2	-2.73% (inactive)
COc1ccc(C2SCCN2C(=O)c2cc3ccccc3oc2=O)cc1 (stereo not given)	0% (inactive)
O=C(Nc1ccc(S(=O)(=O)Nc2ccccn2)cc1)C1OC2OC3(CCCCC3)OC2C2OC3(CCCCC3)OC12 (stereo not given)	22.5% (inactive)
Cc1ccc(N2CC(C(=O)Nc3cc(C(F)(F)F)ccc3Cl)CC2=O)cc1C (stereo not given)	-1% (inactive)
Cc1cc(C(=O)NCC(c2cn(C)c3ccccc23)N(C)C)no1 (stereo not given)	0.7% (inactive)
CCCCC[C@H](C)N1C[C@@H](COCc2ccccc2)Oc2cc(N3CC[C@@H](N(C)C)C3)ccc2S1(=O)=O	100% (active)
CCOc1ccc(CN2CCCC2c2c(C)noc2CC)cc1 (stereo not given)	-51.7% (inactive)

Compound	inhibition
CC(NC(=O)C1CCN(c2nccn3nc(-c4ccccc4)cc23)CC1)c1ccc(F)cc1 (stereo not given)	-3.07% (inactive)
COc1ccc(OC)c(NC(=O)NS(=O)(=O)c2ccc(C)cc2)c1	14.2% (inactive)
COc1ccc(NC(=O)c2ccc(OC)c([N+](=O)[O-])c2)cc1Cl	-0.1% (inactive)
Cc1[nH]nc(-c2ccsc2)c1NC(=O)Cc1ccccc1	-4% (inactive)
COc1cccc(N2CCN(C(=O)c3cccs3)C(C)C2=O)c1 (stereo not given)	-6.9% (inactive)
Cc1ccc2occ(C3Nc4cc(C)c(C)cc4NC4=C3C(=O)CC(C)(C)C4)c(=O)c2c1 (stereo not given)	19% (inactive)
N#Cc1c(N=Cc2ccc(Br)cc2)sc2c1CCC2	23% (inactive)
O=c1[nH]c(CSCCO)nc2c1C1(CCCCC1)Cc1ccccc1-2	16.8% (inactive)
COc1cc(NC(=O)C2CN(C(=O)c3ccncc3)CC23CCCCC3)cc(OC)c1 (stereo not given)	87.6% (active)
COCCNC(=O)NCCn1ccnc1C	-11.5% (inactive)
CCCCN1C[C@H](c2ccc(Br)cc2)[C@@H](CC(=O)Nc2ccc(Br)cc2)C1=O	96.5% (active)
Cc1cc(C)cc(C(=O)N2CCC(COc3ccccc3C(=O)NC3CC3)CC2)c1	9.35% (inactive)
CCOc1ccc(-n2c(C)nc3cc(C(=O)NCC(OCC)OCC)ccc32)cc1	23% (inactive)
Cc1nc2sccn2c1-c1csc(Nc2ncccn2)n1	3% (inactive)
COC(=O)c1ccc(Cl)cc1NC(=O)N1CCOc2ccccc21	-2.93% (inactive)
COCc1noc(C2CCCCN2CC(=O)NCc2cccs2)n1 (stereo not given)	0.04% (inactive)
CC(C)CCNC(=O)C1(C)CCC(=O)N1Cc1ccc(OC(C)C)cc1 (stereo not given)	0.89% (inactive)
COc1ccc(N2CCN(CC(O)COC3CC4CCC3(C)C4(C)C)CC2)cc1 (stereo not given)	64.3% (active)
O=C1OC(/C=C/c2cccc(Cl)c2Cl)=NC/1=C\c1cccc([N+](=O)[O-])c1	1% (inactive)
COc1ccc(N2C(=O)C3CCCN3C2c2cccs2)cc1 (stereo not given)	-7.68% (inactive)
Cc1c(NC(=O)c2c([N+](=O)[O-])cnn2C)c(=O)n(-c2ccccc2)n1C	-3% (inactive)
Cc1cc(Br)ccc1NC(=O)C(NS(=O)(=O)c1cccs1)C(C)C (stereo not given)	-6% (inactive)
O=C1c2cccc(N3CCCCC3)c2C(=O)c2cccc(Cl)c21	98% (active)

Compound	inhibition
CCOC(=O)N1CCC(c2nnc(Cc3ccc(OC)cc3)s2)CC1	-8.5% (inactive)
CC(=O)c1ccc(OCC(O)CN2CCN(c3ccccc3)CC2)cc1 (stereo not given)	9.71% (inactive)
CC1=C(C#N)C(=O)NC(=O)/C1=C\c1ccc(-c2cccc(Cl)c2)o1	37% (inactive)
O=C(Cc1c(C(=O)O)[nH]c2ccc(Cl)cc12)Nc1cccc(Cl)c1	14% (inactive)
Cc1ccc(C2NC(=O)c3c(sc4c3CCCC4)N2)cc1 (stereo not given)	5% (inactive)
Cn1c(/C=C/c2ccc(Cl)cc2)nc2ccccc21	-18.9% (inactive)
COc1cc(SC#N)ccc1N=Cc1c(C)[nH]n(-c2ccc(Br)cc2)c1=O	2% (inactive)
N=C1S/C(=C\c2ccc(N3CCOCC3)cc2)C(=O)N1c1ccccc1Cl	39% (inactive)
CC(=O)Nc1cc2nn(-c3ccc(Cl)cc3)nc2cc1C	0.6% (inactive) and -5% (inactive)
O=C(O)C1CCCCC1C(=O)Nc1nnc(-c2cccs2)s1 (stereo not given)	-1.3% (inactive)
O=C(N=c1sccn1CC(=O)N1CCCC1)c1ccccc1Cl	7% (inactive)
COc1ccc([N+](=O)[O-])cc1C1=N/C(=C/c2cccc(F)c2)C(=O)O1	-5% (inactive)
CCCn1cc2c3c(cccc31)CN(C(=O)Nc1cc(OC)c(OC)c(OC)c1)CC2	2.35% (inactive)
Cc1ccc(COCc2nn(C)c3c2CN(C(=O)Nc2cccc(C)c2)CC3)cc1	30.3% (inactive)
Cc1ccccc1-n1c(=O)n(C2CC2)c(=O)c2c1ncn2Cc1c(F)cccc1F	-4.6% (inactive)
CC(C)CNC(=O)C1CCN(c2nc3ccc(-c4ccncc4)nc3s2)CC1	4.07% (inactive)
Cc1ccccc1-n1ccn(CC(=O)NCc2ccco2)c(=O)c1=O	1% (inactive)
Cc1nnc2ccc(S(=O)(=O)N(Cc3ccccc3)c3ccc(F)cc3)cn12	-2.4% (inactive)
CC(C)n1cnc2cc(CNC(=O)c3ccccn3)ccc21	14% (inactive)
Cc1ccnc(NC(=O)c2c(O)c3cccc4c3n(c2=O)CCC4)c1	4% (inactive)
Cc1ccc2nc(/C(C#N)=C/c3cc(Cl)cc4c3OCOC4)[nH]c2c1	-7% (inactive)
